Data as given in the supplement of paper PMC11732987, “Enantioselective OTUD7B fragment discovery through chemoproteomics screening and high-throughput optimisation” (Communications Chemistry, 2025).

How the values were obtained:
Experiment in all cases: log2 ratio of Biotin-Ahx-Ub-VS probe labelling (fragment/DMSO); higher = less target engagement (more negative = stronger competition), active = hit call of the paper (q ≤ 0.05, log2 ratio ≤ -1)
Details in all cases: compound concentration: 200 uM; treatment time: 3 h
[1] = biological target: T1, USP42 (UniProt Q9H9J4)
T1 sequence (whole entry): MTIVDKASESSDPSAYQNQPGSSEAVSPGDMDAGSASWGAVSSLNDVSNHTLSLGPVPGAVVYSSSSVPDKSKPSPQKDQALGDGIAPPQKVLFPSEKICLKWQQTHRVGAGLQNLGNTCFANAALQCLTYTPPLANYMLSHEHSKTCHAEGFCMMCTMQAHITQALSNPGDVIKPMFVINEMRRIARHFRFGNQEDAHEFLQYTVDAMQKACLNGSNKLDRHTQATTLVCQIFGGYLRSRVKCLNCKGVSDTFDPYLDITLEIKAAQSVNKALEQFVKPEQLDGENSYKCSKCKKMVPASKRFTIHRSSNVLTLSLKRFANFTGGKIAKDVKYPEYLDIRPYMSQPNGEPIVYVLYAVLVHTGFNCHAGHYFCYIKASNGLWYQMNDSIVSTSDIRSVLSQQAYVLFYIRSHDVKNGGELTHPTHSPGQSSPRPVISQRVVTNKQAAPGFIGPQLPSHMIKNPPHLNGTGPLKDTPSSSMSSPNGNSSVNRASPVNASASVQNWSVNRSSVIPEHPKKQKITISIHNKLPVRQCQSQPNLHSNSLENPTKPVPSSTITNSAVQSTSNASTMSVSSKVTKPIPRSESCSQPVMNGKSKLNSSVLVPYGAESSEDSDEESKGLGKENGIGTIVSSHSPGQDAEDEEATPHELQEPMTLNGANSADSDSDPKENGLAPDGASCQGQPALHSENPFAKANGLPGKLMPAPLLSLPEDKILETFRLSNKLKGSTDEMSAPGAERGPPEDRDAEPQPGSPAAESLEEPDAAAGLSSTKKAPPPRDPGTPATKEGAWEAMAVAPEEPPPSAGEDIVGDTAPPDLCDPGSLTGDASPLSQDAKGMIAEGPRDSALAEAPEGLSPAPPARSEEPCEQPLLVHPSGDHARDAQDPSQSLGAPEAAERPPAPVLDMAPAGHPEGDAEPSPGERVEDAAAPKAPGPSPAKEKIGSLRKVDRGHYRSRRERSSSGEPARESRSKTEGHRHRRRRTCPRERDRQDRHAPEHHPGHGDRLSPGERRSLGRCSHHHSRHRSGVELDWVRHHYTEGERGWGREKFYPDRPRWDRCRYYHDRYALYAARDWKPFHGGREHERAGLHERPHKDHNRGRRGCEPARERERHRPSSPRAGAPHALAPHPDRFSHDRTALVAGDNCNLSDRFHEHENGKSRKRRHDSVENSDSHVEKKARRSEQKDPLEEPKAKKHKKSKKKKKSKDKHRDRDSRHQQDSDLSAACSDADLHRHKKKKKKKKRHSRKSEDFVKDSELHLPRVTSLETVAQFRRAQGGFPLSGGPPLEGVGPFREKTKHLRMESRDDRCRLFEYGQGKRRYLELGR
Method in brief: (§1)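 The table lists average log2 ratios of fragment over vehicle, from an unpaired t-test on global-median-normalised Spectronaut label-free quantities. Proteins with ≥2 unique peptides were used. Samples were HEK293T lysate (495 µg) treated in triplicate with fragment at 200 µM or vehicle for 3 h, then with Biotin-Ahx-Ub-VS (0.5 µM final) for 1 h, with labelled DUBs NeutrAvidin-enriched and run by diaPASEF LC-MS/MS.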

[2] = biological target: USP46 (UniProt P62068)
USP46, sequence (P62068 whole entry): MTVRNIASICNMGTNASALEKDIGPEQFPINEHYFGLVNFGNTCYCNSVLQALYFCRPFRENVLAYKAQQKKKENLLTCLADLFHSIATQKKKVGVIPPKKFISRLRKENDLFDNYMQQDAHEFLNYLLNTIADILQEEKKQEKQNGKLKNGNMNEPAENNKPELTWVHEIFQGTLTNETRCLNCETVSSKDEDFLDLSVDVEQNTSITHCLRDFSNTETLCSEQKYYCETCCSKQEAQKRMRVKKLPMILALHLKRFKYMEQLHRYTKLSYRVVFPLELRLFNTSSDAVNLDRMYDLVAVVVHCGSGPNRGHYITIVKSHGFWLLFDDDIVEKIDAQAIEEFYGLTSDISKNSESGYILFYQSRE
Method in brief: as §1

[3] = biological target: T2, USP47 (UniProt Q96K76)
T2 sequence (whole entry): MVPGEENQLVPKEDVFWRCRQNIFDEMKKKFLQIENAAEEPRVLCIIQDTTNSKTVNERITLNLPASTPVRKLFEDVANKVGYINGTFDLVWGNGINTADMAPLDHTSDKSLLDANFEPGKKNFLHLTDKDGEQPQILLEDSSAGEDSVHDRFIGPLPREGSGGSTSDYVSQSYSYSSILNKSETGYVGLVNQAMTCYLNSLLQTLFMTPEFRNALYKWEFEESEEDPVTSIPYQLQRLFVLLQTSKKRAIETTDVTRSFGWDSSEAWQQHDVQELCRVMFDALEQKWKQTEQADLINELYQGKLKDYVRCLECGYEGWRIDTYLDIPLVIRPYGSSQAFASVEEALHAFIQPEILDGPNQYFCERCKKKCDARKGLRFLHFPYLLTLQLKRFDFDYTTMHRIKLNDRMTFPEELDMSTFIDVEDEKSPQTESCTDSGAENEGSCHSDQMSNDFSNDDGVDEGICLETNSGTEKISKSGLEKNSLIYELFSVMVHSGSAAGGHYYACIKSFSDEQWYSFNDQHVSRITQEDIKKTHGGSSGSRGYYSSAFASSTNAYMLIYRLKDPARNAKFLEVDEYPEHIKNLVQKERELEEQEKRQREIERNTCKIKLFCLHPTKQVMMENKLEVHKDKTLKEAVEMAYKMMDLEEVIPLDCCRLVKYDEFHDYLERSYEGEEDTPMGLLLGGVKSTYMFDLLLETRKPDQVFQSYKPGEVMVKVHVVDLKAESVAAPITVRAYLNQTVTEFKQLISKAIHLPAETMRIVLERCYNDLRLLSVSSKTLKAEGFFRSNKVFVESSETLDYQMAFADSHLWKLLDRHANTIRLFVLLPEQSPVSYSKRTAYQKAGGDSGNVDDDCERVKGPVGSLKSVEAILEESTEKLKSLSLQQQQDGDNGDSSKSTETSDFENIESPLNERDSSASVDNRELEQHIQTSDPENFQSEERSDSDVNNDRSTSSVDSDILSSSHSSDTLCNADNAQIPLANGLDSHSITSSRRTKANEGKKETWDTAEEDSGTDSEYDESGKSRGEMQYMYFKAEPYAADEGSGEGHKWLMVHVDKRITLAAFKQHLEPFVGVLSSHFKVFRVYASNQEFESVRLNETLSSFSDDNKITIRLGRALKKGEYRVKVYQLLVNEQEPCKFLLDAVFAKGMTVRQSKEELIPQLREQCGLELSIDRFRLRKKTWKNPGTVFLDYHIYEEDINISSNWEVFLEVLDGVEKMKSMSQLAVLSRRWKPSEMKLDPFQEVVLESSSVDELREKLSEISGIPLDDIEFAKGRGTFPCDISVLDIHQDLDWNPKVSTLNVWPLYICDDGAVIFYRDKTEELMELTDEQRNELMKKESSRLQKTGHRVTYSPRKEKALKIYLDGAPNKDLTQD
Method in brief: as §1

[4] = biological target: T3, USP48 (UniProt Q86UV5)
T3 sequence (whole entry): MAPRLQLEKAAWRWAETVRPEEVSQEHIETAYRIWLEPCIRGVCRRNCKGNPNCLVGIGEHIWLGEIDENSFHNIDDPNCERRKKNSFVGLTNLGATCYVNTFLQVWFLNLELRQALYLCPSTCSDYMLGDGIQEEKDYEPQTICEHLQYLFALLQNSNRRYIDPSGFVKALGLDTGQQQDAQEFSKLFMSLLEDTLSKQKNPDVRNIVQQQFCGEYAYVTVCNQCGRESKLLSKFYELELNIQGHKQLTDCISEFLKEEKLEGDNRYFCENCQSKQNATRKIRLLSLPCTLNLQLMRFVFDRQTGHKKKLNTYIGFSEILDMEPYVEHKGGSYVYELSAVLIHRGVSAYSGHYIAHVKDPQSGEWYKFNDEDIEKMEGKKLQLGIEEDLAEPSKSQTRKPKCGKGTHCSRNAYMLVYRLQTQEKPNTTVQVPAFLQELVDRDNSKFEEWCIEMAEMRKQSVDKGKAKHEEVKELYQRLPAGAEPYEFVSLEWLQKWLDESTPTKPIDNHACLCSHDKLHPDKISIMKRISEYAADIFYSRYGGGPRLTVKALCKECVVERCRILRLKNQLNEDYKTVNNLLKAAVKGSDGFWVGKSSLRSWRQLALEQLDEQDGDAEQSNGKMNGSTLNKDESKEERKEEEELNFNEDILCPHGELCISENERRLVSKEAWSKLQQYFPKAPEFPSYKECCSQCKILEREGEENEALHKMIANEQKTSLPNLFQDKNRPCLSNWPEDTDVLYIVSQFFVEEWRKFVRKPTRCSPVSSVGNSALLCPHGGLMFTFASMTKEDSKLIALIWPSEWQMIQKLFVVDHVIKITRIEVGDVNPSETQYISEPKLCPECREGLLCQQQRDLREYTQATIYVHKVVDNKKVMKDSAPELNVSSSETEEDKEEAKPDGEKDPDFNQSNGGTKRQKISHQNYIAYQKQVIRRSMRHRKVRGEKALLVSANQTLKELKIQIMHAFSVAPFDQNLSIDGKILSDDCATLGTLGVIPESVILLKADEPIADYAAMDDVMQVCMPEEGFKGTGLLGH
Method in brief: as §1

[5] = biological target: T4, USP5 (UniProt P45974)
T4 sequence (whole entry): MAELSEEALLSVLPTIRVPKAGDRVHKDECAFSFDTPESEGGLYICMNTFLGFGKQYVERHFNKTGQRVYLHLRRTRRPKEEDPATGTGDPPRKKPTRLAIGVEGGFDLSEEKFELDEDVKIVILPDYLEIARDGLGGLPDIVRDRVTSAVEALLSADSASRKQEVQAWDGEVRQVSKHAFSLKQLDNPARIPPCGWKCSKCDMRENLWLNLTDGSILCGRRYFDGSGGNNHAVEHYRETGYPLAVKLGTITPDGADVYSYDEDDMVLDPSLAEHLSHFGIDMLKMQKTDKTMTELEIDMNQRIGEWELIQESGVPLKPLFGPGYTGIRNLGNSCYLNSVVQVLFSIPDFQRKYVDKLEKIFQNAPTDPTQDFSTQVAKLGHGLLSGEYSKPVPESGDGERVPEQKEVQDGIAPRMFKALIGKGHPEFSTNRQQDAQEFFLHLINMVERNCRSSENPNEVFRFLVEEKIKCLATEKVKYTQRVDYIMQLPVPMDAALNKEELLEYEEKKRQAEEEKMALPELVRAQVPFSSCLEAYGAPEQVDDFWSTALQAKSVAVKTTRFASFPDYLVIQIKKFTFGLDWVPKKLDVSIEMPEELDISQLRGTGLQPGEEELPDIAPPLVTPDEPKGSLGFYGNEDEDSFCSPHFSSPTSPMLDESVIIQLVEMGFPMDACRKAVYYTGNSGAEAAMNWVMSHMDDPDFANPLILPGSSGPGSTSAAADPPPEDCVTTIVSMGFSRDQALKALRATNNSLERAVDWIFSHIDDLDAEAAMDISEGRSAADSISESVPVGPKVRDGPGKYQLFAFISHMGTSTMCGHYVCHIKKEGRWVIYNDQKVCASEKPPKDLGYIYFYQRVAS
Method in brief: as §1

[6] = biological target: USP54 (UniProt Q70EL1)
USP54, sequence (Q70EL1 whole entry): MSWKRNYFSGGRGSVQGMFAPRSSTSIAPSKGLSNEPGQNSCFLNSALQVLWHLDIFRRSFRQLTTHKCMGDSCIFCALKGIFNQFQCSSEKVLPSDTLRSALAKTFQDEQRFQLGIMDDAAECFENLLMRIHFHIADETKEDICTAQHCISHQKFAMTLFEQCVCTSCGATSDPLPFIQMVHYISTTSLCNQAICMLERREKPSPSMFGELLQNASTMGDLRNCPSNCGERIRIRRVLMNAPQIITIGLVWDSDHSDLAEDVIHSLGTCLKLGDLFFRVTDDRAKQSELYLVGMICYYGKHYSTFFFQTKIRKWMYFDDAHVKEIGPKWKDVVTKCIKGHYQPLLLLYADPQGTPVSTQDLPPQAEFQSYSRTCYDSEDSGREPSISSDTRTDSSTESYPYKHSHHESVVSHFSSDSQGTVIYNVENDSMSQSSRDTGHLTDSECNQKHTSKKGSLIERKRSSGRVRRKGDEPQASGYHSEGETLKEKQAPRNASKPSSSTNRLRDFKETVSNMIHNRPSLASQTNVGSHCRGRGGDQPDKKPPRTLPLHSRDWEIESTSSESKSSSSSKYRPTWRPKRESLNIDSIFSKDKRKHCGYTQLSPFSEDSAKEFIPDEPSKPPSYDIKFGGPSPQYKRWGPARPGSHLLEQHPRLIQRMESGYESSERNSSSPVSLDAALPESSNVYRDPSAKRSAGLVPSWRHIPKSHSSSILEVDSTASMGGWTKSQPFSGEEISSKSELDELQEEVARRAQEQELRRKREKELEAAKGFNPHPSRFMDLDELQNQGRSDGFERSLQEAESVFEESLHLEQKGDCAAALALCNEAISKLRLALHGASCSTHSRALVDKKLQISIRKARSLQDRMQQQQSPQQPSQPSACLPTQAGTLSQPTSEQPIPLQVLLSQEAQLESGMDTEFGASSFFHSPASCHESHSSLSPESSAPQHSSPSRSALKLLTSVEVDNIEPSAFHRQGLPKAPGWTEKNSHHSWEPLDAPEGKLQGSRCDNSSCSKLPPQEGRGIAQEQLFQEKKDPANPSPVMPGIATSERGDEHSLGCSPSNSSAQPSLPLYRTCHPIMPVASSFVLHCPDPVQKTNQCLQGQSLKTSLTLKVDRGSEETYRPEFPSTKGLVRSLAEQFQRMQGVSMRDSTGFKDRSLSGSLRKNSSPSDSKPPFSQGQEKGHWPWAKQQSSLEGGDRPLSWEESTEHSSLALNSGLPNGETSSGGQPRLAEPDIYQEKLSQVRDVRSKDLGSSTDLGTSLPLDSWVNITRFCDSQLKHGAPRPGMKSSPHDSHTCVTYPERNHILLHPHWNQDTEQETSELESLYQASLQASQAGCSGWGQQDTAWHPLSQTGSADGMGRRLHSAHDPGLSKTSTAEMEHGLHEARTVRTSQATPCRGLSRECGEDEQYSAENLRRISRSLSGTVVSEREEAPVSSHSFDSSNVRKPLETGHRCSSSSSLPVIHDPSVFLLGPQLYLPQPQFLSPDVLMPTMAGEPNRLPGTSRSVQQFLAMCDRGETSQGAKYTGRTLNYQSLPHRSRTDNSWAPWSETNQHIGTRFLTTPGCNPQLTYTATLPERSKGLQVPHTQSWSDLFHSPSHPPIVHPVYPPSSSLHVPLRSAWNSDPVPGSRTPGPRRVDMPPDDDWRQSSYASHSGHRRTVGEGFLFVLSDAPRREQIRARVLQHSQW
Method in brief: as §1

[7] = biological target: USP7 (UniProt Q93009)
USP7, sequence (Q93009 whole entry, looked up): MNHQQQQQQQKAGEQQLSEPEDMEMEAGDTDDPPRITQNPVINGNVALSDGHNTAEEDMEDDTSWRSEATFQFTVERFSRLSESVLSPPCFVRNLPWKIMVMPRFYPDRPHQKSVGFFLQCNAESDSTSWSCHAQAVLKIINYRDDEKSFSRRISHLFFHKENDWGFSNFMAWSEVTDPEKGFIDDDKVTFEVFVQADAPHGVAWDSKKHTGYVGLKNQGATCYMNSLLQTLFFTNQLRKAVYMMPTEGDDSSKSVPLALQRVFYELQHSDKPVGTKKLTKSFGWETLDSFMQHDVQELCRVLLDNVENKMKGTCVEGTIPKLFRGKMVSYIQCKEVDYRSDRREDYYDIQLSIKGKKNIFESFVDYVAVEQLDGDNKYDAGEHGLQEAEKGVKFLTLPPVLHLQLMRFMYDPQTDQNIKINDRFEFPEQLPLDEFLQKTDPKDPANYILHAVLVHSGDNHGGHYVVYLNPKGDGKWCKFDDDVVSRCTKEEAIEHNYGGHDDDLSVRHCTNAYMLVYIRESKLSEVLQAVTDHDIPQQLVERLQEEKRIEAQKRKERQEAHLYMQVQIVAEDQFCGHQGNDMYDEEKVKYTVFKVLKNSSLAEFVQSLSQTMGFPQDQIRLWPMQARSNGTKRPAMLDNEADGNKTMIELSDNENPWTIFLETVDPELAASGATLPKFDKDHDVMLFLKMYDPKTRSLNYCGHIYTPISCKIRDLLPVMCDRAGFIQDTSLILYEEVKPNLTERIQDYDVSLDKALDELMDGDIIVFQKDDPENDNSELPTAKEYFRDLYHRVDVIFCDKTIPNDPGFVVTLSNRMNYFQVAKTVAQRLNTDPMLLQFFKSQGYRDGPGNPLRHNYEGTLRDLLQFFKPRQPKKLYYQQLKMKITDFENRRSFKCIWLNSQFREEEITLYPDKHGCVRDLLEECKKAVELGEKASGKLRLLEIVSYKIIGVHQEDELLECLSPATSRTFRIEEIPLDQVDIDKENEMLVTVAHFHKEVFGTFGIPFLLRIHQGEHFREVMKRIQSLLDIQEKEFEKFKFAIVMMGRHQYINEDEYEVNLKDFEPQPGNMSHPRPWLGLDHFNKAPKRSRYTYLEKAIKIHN
Method in brief: as §1

[8] = biological target: T5, USP8 (UniProt P40818)
T5 sequence (whole entry): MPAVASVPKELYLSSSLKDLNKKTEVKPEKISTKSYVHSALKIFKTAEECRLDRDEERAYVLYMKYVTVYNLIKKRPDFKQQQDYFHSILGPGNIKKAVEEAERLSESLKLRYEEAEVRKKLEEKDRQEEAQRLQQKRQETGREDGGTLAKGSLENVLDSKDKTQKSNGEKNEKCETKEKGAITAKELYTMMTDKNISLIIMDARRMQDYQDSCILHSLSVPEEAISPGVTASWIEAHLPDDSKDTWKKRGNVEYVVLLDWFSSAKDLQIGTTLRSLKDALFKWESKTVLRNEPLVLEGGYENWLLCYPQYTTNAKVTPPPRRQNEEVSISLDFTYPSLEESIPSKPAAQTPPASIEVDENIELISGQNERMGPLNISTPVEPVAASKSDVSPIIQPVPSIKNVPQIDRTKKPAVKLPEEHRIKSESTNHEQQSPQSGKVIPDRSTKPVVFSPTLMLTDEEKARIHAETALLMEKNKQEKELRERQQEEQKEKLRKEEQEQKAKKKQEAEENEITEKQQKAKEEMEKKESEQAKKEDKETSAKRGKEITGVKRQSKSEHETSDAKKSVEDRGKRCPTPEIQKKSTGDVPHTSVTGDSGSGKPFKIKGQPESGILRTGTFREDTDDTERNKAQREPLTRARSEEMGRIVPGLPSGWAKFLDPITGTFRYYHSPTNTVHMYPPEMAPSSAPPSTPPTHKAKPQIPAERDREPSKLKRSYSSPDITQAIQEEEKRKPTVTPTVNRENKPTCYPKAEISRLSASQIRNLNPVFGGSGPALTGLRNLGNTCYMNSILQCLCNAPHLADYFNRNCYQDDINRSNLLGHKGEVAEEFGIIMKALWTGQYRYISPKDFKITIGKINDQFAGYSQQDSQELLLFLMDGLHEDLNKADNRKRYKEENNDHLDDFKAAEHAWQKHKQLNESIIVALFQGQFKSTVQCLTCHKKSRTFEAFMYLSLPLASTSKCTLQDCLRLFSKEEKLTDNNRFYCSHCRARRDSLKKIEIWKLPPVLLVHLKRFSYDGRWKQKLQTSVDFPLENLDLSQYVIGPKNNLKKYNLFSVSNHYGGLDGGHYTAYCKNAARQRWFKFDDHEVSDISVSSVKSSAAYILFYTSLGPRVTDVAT
Method in brief: as §1

[9] = biological target: USP9X (UniProt Q93008)
Method in brief: as §1

[10] = biological target: UniProt O00487
UniProt O00487, sequence (O00487 whole entry): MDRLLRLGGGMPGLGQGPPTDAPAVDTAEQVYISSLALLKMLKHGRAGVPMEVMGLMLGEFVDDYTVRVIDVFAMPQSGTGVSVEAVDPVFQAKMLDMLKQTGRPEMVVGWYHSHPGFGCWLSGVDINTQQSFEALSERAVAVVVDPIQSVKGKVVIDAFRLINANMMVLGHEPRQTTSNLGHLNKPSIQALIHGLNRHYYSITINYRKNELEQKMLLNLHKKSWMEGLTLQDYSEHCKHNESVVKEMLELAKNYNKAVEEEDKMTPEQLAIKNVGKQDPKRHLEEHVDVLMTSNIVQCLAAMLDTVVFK
Method in brief: as §1

Measured: log2 ratio of Biotin-Ahx-Ub-VS probe labelling

O=C(CCl)N1CCC(O)(Cc2ccc(F)cc2)C1 (stereo not given)
inactive: [1] 0.0317 | [2] -0.0773 | [3] -0.574 | [4] -0.434 | [5] 0.465 | [6] -0.501 | [7] -0.133 | [8] -0.169 | [9] 0.0751 | [10] -0.0616
